How the values were obtained:
Experiment in all cases: relative growth (AUC of 72 h growth curve relative to DMSO control, dAUC) (ratio); higher = more growth (less inhibition), active = hit call of the paper
Settings in all cases: 20 µM;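 active = growth AUC significantly below the DMSO wells by Dunnett test; inactive = the rest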
[1] = tested on: Aeromonas 1 (Aeromonas sp. AE235)
How it was run: (§1)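 Relative growth (dAUC) is the spline-integrated area under the growth curve divided by the mean of the DMSO-only control wells. Cultures were isolates from Icelandic stream sediments and Silwood Park soil, plus whole sediment communities, grown to carrying capacity in Luria–Bertani medium and diluted 1:100 into 96-well plates containing each chemical at 20 µM (1% DMSO). A600 was read hourly for 72 h on a plate reader, with brief shaking before each read, and values were averaged over three biological replicates.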

[2] = tested on: Aeromonas 2 (Aeromonas sobria)
How it was run: as §1

[3] = tested on: Aeromonas 3 (Aeromonas popoffii)
How it was run: as §1

[4] = tested on: Argrobacterium 1 (Agrobacterium sp.)
How it was run: as §1

[5] = tested on: Arthrobacter 1 (Arthrobacter humicola)
How it was run: as §1

[6] = tested on: Arthrobacter 2 (Arthrobacter humicola)
How it was run: as §1

[7] = tested on: Arthrobacter 3 (Arthrobacter sp.)
How it was run: as §1

[8] = tested on: Community 10
How it was run: as §1

[9] = tested on: Community 4
How it was run: as §1

[10] = tested on: Community 6
How it was run: as §1

Measured: relative growth

CC(C)(C)[C@@H](O)[C@H](Oc1ccc(Cl)cc1)n1cncn1
inactive: [1] 1.02 | [2] 1.04 | [3] 1.03 | [4] 1.03 | [5] 1.15 | [6] 1.1 | [7] 1.02 | [8] 1.07 | [9] 1.14 | [10] 1.12

COc1ccc(C(=CC(=O)N2CCOCC2)c2ccc(Cl)cc2)cc1OC (mixture of isomers)
inactive: [1] 0.973 | [2] 0.993 | [3] 0.998 | [4] 1.03 | [5] 1.06 | [6] 0.983 | [7] 0.973 | [8] 0.919 | [9] 1.07 | [10] 0.974

CC(C)NC(=O)N1CC(=O)N(c2cc(Cl)cc(Cl)c2)C1=O
inactive: [1] 0.998 | [2] 0.934 | [3] 1.01 | [4] 0.984 | [5] 1.06 | [6] 0.957 | [7] 0.841 | [8] 1.01 | [9] 0.925 | [10] 0.969

CC(Oc1ccc(Oc2ncc(C(F)(F)F)cc2Cl)cc1)C(=O)O (stereo not drawn)
inactive: [1] 0.952 | [2] 0.974 | [3] 0.959 | [4] 0.969 | [5] 1.08 | [6] 1.03 | [7] 1.08 | [8] 0.793 | [9] 1.02 | [10] 0.947

CC1(C(=O)Nc2ccc(O)c(Cl)c2Cl)CCCCC1
inactive: [1] 0.972 | [2] 0.983 | [3] 0.993 | [4] 0.983 | [5] 0.846 | [6] 1.02 | [7] 0.984 | [8] 0.827 | [9] 0.977 | [10] 0.984

Oc1ccc(Cl)cc1Cc1cc(Cl)ccc1O
inactive: [4] 0.959 | [8] 0.642 | [9] 0.664
active: [1] 0.522 | [2] 0.00195 | [3] 0.275 | [5] 0.00578 | [6] 0.00499 | [7] 0.011 | [10] 0.496

CO/C=C(/C(=O)OC)c1ccccc1Oc1cc(Oc2ccccc2C#N)ncn1
inactive: [1] 0.938 | [2] 0.929 | [3] 0.947 | [4] 1.02 | [5] 0.985 | [6] 1 | [7] 1.08 | [8] 0.868 | [9] 1.1 | [10] 0.903

CC1(C)C(C=C(Cl)Cl)C1C(=O)OCc1cccc(Oc2ccccc2)c1 (stereo not drawn)
inactive: [1] 1.03 | [2] 0.961 | [3] 0.99 | [4] 1.04 | [5] 1.12 | [6] 0.851 | [7] 0.987 | [8] 0.824 | [9] 0.922 | [10] 0.94

O=C(Nc1ccccc1-c1ccc(Cl)cc1)c1cccnc1Cl
inactive: [1] 1.02 | [2] 0.995 | [3] 1.04 | [4] 0.962 | [5] 0.891 | [6] 1.01 | [7] 0.869 | [9] 1.01 | [10] 1.01

CC[C@H](C)C1O[C@]2(C=C[C@@H]1C)C[C@@H]1C[C@@H](C/C=C(\C)[C@@H](O[C@H]3C[C@H](OC)[C@@H](O[C@H]4C[C@H](OC)[C@H](NC)[C@H](C)O4)[C@H](C)O3)[C@@H](C)/C=C/C=C3\CO[C@@H]4[C@H](O)C(C)=C[C@@H](C(=O)O1)[C@]34O)O2 (stereo partly drawn)
active: [5] 0.108 | [6] 0.00328 | [7] 0.324 | [10] 0.509
inactive: [1] 1.08 | [2] 0.923 | [3] 0.979 | [4] 1.11 | [8] 0.9 | [9] 0.787

COP(=S)(OC)Oc1nc(Cl)c(Cl)cc1Cl
inactive: [1] 1.04 | [2] 1.02 | [3] 1.01 | [4] 1.05 | [5] 0.769 | [8] 0.856 | [9] 0.867 | [10] 0.987
active: [6] 0.312 | [7] 0.646

CCOP(=S)(OCC)Oc1cc(C)nc(C(C)C)n1
inactive: [1] 0.987 | [2] 0.964 | [3] 0.98 | [4] 1.16 | [5] 0.981 | [6] 0.834 | [7] 0.888 | [8] 0.743 | [9] 0.904 | [10] 0.958

CC[C@H](C)[C@H]1O[C@]2(C=C[C@@H]1C)C[C@@H]1C[C@@H](C/C=C(\C)[C@@H](O[C@H]3C[C@H](OC)[C@@H](O[C@H]4C[C@H](OC)[C@@H](O)[C@H](C)O4)[C@H](C)O3)[C@@H](C)/C=C/C=C3\CO[C@@H]4[C@H](O)C(C)=C[C@@H](C(=O)O1)[C@]34O)O2.CO[C@H]1C[C@H](O[C@H]2[C@H](C)O[C@@H](O[C@@H]3/C(C)=C/C[C@@H]4C[C@@H](C[C@]5(C=C[C@H](C)[C@@H](C(C)C)O5)O4)OC(=O)[C@@H]4C=C(C)[C@@H](O)[C@H]5OC/C(=C\C=C\[C@@H]3C)[C@]54O)C[C@@H]2OC)O[C@@H](C)[C@@H]1O
active: [5] 0.181 | [6] 0.00817 | [7] 0.16 | [10] 0.662
inactive: [1] 0.949 | [2] 0.927 | [3] 1.06 | [4] 1.11 | [8] 0.898 | [9] 0.808

O=C1c2ccccc2C(=O)N1SC(Cl)(Cl)Cl
inactive: [1] 1.04 | [2] 0.951 | [3] 0.992 | [4] 1.04 | [5] 1.04 | [6] 0.994 | [7] 1.1 | [8] 0.818 | [9] 0.962 | [10] 0.721

CS(=O)(=O)c1cc(C(F)(F)F)ccc1C(=O)c1cnoc1C1CC1
inactive: [1] 1.02 | [2] 1.01 | [3] 1.04 | [4] 1.01 | [5] 1.1 | [6] 1.08 | [7] 1.04 | [8] 1.13 | [9] 1.14 | [10] 1.13

CCC(C)c1ccccc1OC(=O)NC (stereo not drawn)
inactive: [1] 1 | [2] 0.975 | [3] 0.991 | [4] 1.06 | [5] 0.921 | [6] 1.08 | [7] 1.08 | [8] 1.08 | [9] 1.06 | [10] 1.07

Cc1cc(C)nc(Nc2ccccc2)n1
inactive: [1] 0.974 | [2] 0.977 | [3] 1.07 | [4] 0.874 | [5] 0.948 | [6] 0.929 | [7] 1.03 | [8] 1.07 | [9] 0.984 | [10] 1.04

CCNC(=O)NC(=O)/C(C#N)=N/OC
inactive: [1] 0.983 | [2] 0.967 | [3] 0.988 | [4] 1.01 | [5] 0.901 | [6] 0.894 | [7] 0.975 | [8] 1.03 | [9] 0.963 | [10] 1

CS(=O)(=O)c1ccc(C(=O)C2C(=O)CCCC2=O)c([N+](=O)[O-])c1
inactive: [1] 0.965 | [2] 1 | [3] 0.97 | [4] 0.959 | [5] 1 | [6] 1.07 | [7] 1.02 | [8] 1.02 | [9] 1.06 | [10] 1.04

CCC(CC)Nc1c([N+](=O)[O-])cc(C)c(C)c1[N+](=O)[O-]
inactive: [1] 0.951 | [2] 0.973 | [3] 0.997 | [4] 0.993 | [5] 0.901 | [6] 0.884 | [7] 1.02 | [8] 0.687 | [9] 0.88 | [10] 0.917

CNC(=O)c1cc(Cl)cc(C)c1NC(=O)c1cc(Br)nn1-c1ncccc1Cl
inactive: [1] 1.01 | [2] 1.05 | [3] 1.03 | [4] 0.963 | [5] 1.08 | [6] 0.758 | [7] 1.02 | [9] 1.09 | [10] 1.07

CC(C)N(C(=O)COc1nnc(C(F)(F)F)s1)c1ccc(F)cc1
inactive: [1] 1.04 | [2] 0.994 | [3] 0.973 | [4] 1.02 | [5] 1.05 | [6] 0.894 | [7] 1.02 | [8] 0.763 | [9] 1.04 | [10] 0.92

COC(=O)N(C(=O)N1CO[C@@]2(C(=O)OC)Cc3cc(Cl)ccc3C2=N1)c1ccc(OC(F)(F)F)cc1
inactive: [1] 0.96 | [2] 0.963 | [3] 0.971 | [4] 1.03 | [5] 1 | [6] 0.972 | [7] 1.02 | [8] 0.878 | [9] 1.03 | [10] 0.974

COC(=O)N(OC)c1ccccc1COc1ccn(-c2ccc(Cl)cc2)n1
inactive: [1] 1.04 | [2] 0.927 | [3] 0.979 | [4] 1.04 | [5] 1.16 | [6] 1.02 | [7] 0.903 | [8] 0.903 | [9] 0.941 | [10] 1.03
